Tau FP inhib – inhibitors of human tau fibril formation. K18 P301L tau heparin fibrillization, Alexa594 FP, 6 h. Potency, µM (doses to about 57.7 µM), for the others: at the highest dose activity, negative = inhibition, actives largely listed as inhibitors. AID 1468. actives 0.39% (n = 280,000); note: potency is the fitted concentration of half-maximal effect; nearly all actives have a fitted effect of over 55% in size
Target sequence (P10636 561-689 P618L limits assumed): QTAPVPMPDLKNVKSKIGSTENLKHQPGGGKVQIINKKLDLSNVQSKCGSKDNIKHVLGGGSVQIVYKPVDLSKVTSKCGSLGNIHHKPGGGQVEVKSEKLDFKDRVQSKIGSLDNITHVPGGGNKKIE
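Steps: dispense K18 P301L tau (15 uM plus 0.24 uM Alexa 594 tracer, final) in pH 7 sodium acetate; add compound; add heparin (20 uM final); incubate 6 hr, 37 C; add ThT (30 uM final); after 1 hr ambient, read FP.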
Tau fluor cs – counter-screen for tau fibril formation inhibitors. tau K18 P301L Alexa594 fluorescence, heparin fibrillization. Potency, µM (doses to about 57.7 µM), inactives show top-dose activity change, negative = decrease. actives 0.93% (n = 280,000); note: potency is the fitted concentration of half-maximal effect; nearly all actives have a fitted effect of over 55% in size
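Human K18 P301L tau (15 uM unlabeled plus 0.24 uM Alexa 594-labeled, final) in 100 mM sodium acetate pH 7 was mixed with compound and 20 uM heparin and incubated 6 hr at 37 C.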
Tau ThT inhib – blocks human tau fibril formation measured by thioflavin T. recombinant tau K18 P301L (four-repeat tau fragment), heparin-induced fibrillization, ThT fluorescence. Potency, µM (top dose mostly 57.4 µM), inactives show top-dose activity, negative = inhibition, hits mostly inhibitors. actives 2.1% (n = 270,000). P10636; note: potency is the fitted concentration of half-maximal effect; nearly all actives have a fitted effect of over 55% in size
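K18 P301L tau (15 uM + 0.24 uM Alexa 594-tagged), heparin 20 uM, NaOAc pH 7, 6 h 37 C; ThT 30 uM, 1 h RT, ex 450/em 510 nm.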
Coupling enz – counter-screen for Giardia aldolase inhibitors: coupling enzyme system; activity change, negative = inhibition, % at 58.2 µM, hits read low; actives 0.67% (n = 290,000); coupling enzyme system counterscreen, AmpLite Red fluorescence; in the data active = activity change below about -30%
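Fluorescence at 525 nm excitation and 598 nm emission measured inhibition of the coupled detection system without aldolase. Compounds (at 57.5 uM final) were preincubated 10 min at room temperature with coupling enzyme reagent before a 20 min substrate/AmpLite Red step.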
Sfp PPTase inh – blocks B. subtilis Sfp PPTase activity; Biochemical Sfp PPTase activity, qHTS; Potency, µM, inactives show largest response in the series, negative = inhibition, usual class: inhibitors; actives 3.5% (n = 310,000); AID 1490;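 note: the enzyme is Sfp with the accession as filed and its product quenches rhodamine fluorescence; potency is the fitted concentration of half-maximal effect; 0% = enzyme reaction without inhibitor and -100% = no enzyme wells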
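With Hepes-Na pH 7.6 buffer containing 10 mM MgCl2, Sfp (15 nM) modified BHQ-2-YbbR (12.5 uM) using rhodamine-CoA (5 uM). Two reads 30 minutes apart at 525/598 nm yielded each well's rate.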
Numbers without * were called inactive; ? = inconclusive; nt = not tested or not shown; ! = not active in a repeat; [ ] = another dose, or the depositor's remark. Most compounds without a hit are left out; they make up all but 5.2% or so of the library. Unless noted, calls come from the whole dose curve; as a rule, active = well fitted curve in the direction sought with a large enough effect; inconclusive = small, poorly fitted or top-dose-only effect, or another doubt; inactive = no such curve, though single readings can be large; an effect the other way counts as inactive or inconclusive. Unless noted, % is set by controls: 0 for no effect and ±100 for the full control effect.

SMILES	Tau FP inhib	Tau fluor cs	Tau ThT inhib	Coupling enz	Sfp PPTase inh
O=C(Cc1cc(=O)[nH][nH]1)N/N=C/c1cccc2ccccc12	?	?	3.2µM*	3	-4%
CCn1ncc(-c2ccnc3cc(C(=O)O)nn23)c1C	10%	4%	0%	1	?
O=C(Cc1ccccc1)N1CCN(Cc2cccnc2)CC1	6%	-4%	-4%	-1	79µM*
CC(=O)CC(c1ccc(O)cc1)c1c(O)c2ccccc2oc1=O (centres undefined)	nt	nt	nt	7	20%
CC(C)C(O)(C(=O)OC[C@@H]1CC[N+]2([O-])CCCC12)C(C)O (some centres undefined)	6%	-1%	-2%	3	11%
O=C(CNC(=O)c1ccccc1)NCC(=O)OCC(=O)c1ccc([N+](=O)[O-])cc1	?	-17%	?	0	28µM*
COc1ccc(CC(=O)Nc2ccc(C#N)c(Cl)c2)cc1S(=O)(=O)N1CCOCC1	nt	nt	nt	nt	50µM*
CC(C)(C)n1cccc1/C=C1\C(=O)NC(=O)N(c2ccccc2)C1=O	-9%	-1%	?	2	-27%
c1ccc(N=Nc2ccccc2)cc1	-4%	-9%	-7%	1	9%
Clc1cccc(/C=N\Nc2nccs2)c1	15%	18µM*[quencher]	?	-3	-4%
CNCc1ccccc1	-16%	?	?	-1	26%
c1ccc(N2CCC3(CCNCC3)CC2)cc1	nt	nt	nt	0	?
N[C@@H](Cc1cc(Br)c(O)c(Br)c1)C(=O)O	-1%	-22%	?	0	50µM*
CCOc1cc(/C=C2\C(=O)NC(=O)N(CCc3ccc(F)cc3)C2=O)ccc1O	?	-39%	nt	2	71µM*
Cc1ccccc1Nc1c(-c2ccc(Br)cc2O)nc2sccn12	1%	?	-2%	nt	nt
O=C(Nc1ccc2nc(SCC(=O)N3CCCc4ccccc43)sc2c1)c1cccc(F)c1	?	?	1%	nt	nt
CCOCCSc1nc2c(c(-c3cccs3)c1C#N)CC/C2=C/c1cccs1	5%	15%	10%	-1	35µM*
Cc1cccc(N2C(=O)NC(=O)/C(=C\C=C\c3ccco3)C2=O)c1	?	-5%	10µM*	4	45µM*
COc1ccc(/C=C2\C(=O)NC(=S)N(C)C2=O)cc1C	-9%	-11%	?	-1	18µM*
O=C1NC(=S)N(C2CC2)C(=O)/C1=C/c1ccc2c(c1)CCN2CCCCl	?	-18%	?	-15	20µM*
Cc1ccc(-n2c(C)cc(/C=C3/C(=O)NC(=O)N(C)C3=O)c2C)cc1	-7%	-15%	?	-2	-17%
CC/C=C\C[C@@H](/C=C/C=C\C/C=C\C/C=C\CCCC(=O)O)OO	-4%	-6%	-5%	0	-5%
CC(C)[C@@]1(NC(=O)[C@@H]2C[C@H]3c4cccc5[nH]cc(c45)C[C@@H]3N(C)C2)O[C@@]2(O)[C@H]3CCCN3C(=O)[C@H](Cc3ccccc3)N2C1=O	0%	13µM*[quencher]	?	-5	8%
COc1ccc(/C=C2/C(=O)NC(=O)N(Cc3ccco3)C2=O)cc1	3%	4%	4%	-19	?
Cc1cccc(N2C(=O)NC(=O)/C(=C/c3ccc([N+](=O)[O-])o3)C2=O)c1	4%	2%	0%	-36*	13µM*
SMILES	Tau FP inhib	Tau fluor cs	Tau ThT inhib	Coupling enz	Sfp PPTase inh
O=C1NC(=O)N(CCc2ccc(F)cc2)C(=O)/C1=C\C=C\c1ccccc1	?	-19%	28µM*	2	-7%
CC(=O)C(O)C(c1ccccc1)c1c(O)c2ccccc2oc1=O (centres undefined)	nt	nt	nt	0	9%
COc1cc(/C=C2\C(=O)NC(=O)N(c3ccccc3)C2=O)c([N+](=O)[O-])cc1OC	-14%	16%	?	-6	40µM*
CC(=O)O[C@@]12CO[C@@H]1C[C@H](O)[C@@]1(C)C(=O)[C@H](O)C3=C(C)[C@@H](OC(=O)[C@H](O)[C@@H](NC(=O)c4ccccc4)c4ccccc4)C[C@@](O)([C@@H](OC(=O)c4ccccc4)C12)C3(C)C (some centres undefined)	nt	nt	nt	0	11µM*
O=C(CNC(=O)c1ccc(Br)cc1)NCC(=O)OCC(=O)c1ccc([N+](=O)[O-])cc1	?	-25%	28µM*	5	-30%
NC(Cc1ccc(N(CCCl)CCCl)cc1)C(=O)O (centres undefined)	?	?	28µM*	-1	-14%

Screening results from PubChem.
